Structures are written as SMILES. Active and inactive are the calls of the source. Rule for the calls: active = hit-call score of the fitted dose curve at least 0.9, where 1 is the maximum; inactive = score below 0.9.

This test is described as follows: CCTE_Shafer_MEA_acute_per_burst_spike_number_mean: CCTE's Neural Acute Assay for Average Number of Spikes Per Burst, Shafer Lab (AID 2284015).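 Note: hits are decreases in mean spikes per burst versus baseline.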 On the procedure:
CCTE_Shafer_MEA_acute assay is conducted using Axion Biosystems 48 well microelectrode array (MEA) plates and Maestro recording system. Each well of the MEA plate contains a grid of 16 microelectrodes embedded in the culture surface. Electrically active cells, such as neurons, can be cultured over the electrodes, and electrical activity in these cells can be recorded extracellularly. The spontaneous firing of neurons is captured from each electrode on a microsecond timescale providing both temporally and spatially precise data. […] The CCTE_Shafer_MEA_acute assay uses primary cultures of rat cortical neurons. As these cultures mature over time, neural networks develop functional activity and form cohesive networks in which electrical activity can be highly coordinated. Baseline 40-minute recordings are made on days post-plating 13 or 15, followed by a secondary 40-minute recording after chemical exposure.CCTE_Shafer_MEA_acute_per_burst_spike_number_mean is a component of the CCTE_Shafer_MEA_acute assay. It measures the average number of spikes (action potential firings) in a single-electrode burst (temporally-clustered group of spikes) during a recording in a microelectrode array (MEA) using Axion Biosystems Maestro 768 channel amplifier with the AxIS adaptive spike detector. The recordings before and after chemical treatment are used to calculate a percent change in the mean number of spikes per burst in each well.Data from the assay component CCTE_Shafer_MEA_acute_per_burst_spike_number_mean was analyzed into 1 assay endpoint. This assay endpoint, CCTE_Shafer_MEA_acute_per_burst_spike_number_mean, was analyzed in the negative analysis fitting direction relative to DMSO as the negative control and baseline of activity. Using a type of functional reporter, gain or loss-of-signal activity can be used to understand electrical activity.
Spontaneous activity in the cortical cultures was recorded using an Axion Biosystems Maestro 768 channel amplifier and Axion Integrated Studios (AxIS) v1.8 (or later) software. The amplifier recorded from all channels simultaneously (gain = 1200 x; sampling rate = 12.5 kHz/channel): raw signals were filtered with a Butterworth band-pass filter (300-5000 Hz), which filters out slower local field potentials leaving only fast potentials, i.e., "spikes", arising from extracellular currents associated with action potentials (Pine 2006; Wheeler and Nam 2011). On-line spike detection of filtered signals was conducted with the AxIS adaptive spike detector, using a threshold of 8x the root mean squared (rms) noise on each channel. Any electrodes with rms noise levels greater than 5 uV were grounded (e.g., no data were recorded). Once grounded, an electrode was grounded for the duration of the experiment. All recordings were conducted at 37 C. Wells were deemed usable if on the day of the exposure >/= 10 electrodes were active (defined as >/= 5 spikes/min). On DIV 13 or 15, a minimum of three wells from one cortical culture preparation were treated with each compound (0.03-40 uM). Prior to recording baseline activity, each mwMEA plate was placed in the Maestro at 37 C and allowed to sit for 20 min while firing rates stabilized. Baseline activity (40 min) was recorded before the addition of each compound. An additional 40 min of spontaneous activity was recorded in the presence of each compound. Changes in network parameters relative to baseline were assessed following compound treatment.
As for `CCCN(CC)CC1COC2(CCC(C(C)(C)C)CC2)O1` (stereo unspecified), the compound was called inactive.
Same read-out and setting: the value for `CCOc1nc(F)cc2nc(S(=O)(=O)Nc3c(Cl)cccc3Cl)nn12` was “inactive”.
For `CC1(C)C(C(=O)OC(C#N)c2cccc(Oc3ccccc3)c2)C1(C)C` (stereo unspecified), the AC50 is 0.44 µM (active).
`CNC(=O)Oc1cccc2ccccc12`: the outcome was inactive.
With `Cc1c(COC(=O)[C@@H]2[C@H](/C=C(\Cl)C(F)(F)F)C2(C)C)cccc1-c1ccccc1`, the compound was called inactive.
On to `N#CN=C1SCCN1Cc1ccc(Cl)nc1`, for which the call was inactive.
For `Clc1nc(Cl)nc(Nc2ccccc2Cl)n1`, the result was inactive.
As for `CO/N=C(/C1=NOCCO1)c1ccccc1Oc1ncnc(Oc2ccccc2Cl)c1F`, the AC50 was 20 µM (active).
Turning to `CC1(C)C(C=C(Cl)Cl)C1C(=O)OC(C#N)c1cccc(Oc2ccccc2)c1` (stereo unspecified), the result was inactive.
For the compound `CC(C)C1(C)N=C(c2ncccc2C(=O)O)NC1=O` (stereo unspecified), the result was inactive.
In the case of `Cc1ccc(N=CN(C)C=Nc2ccc(C)cc2C)c(C)c1`, the AC50 was 0.308 µM (active).
In the case of `Cn1c(-c2ccccc2)cc(-c2ccccc2)[n+]1C`, the outcome was inactive.
The same measure, in the same setting: the value for `COCC(=O)N(c1c(C)cccc1C)C(C)C(=O)OC` (stereo unspecified) was “inactive”.
Regarding `OC(c1ccc(Cl)cc1)(c1ccc(Cl)cc1)C(Cl)(Cl)Cl`, the compound was classed as inactive.
Consider `Nc1c(Cl)c(F)nc(OCC(=O)O)c1Cl`, for which the call was inactive.
On to `O=C(Nc1ccccc1-c1ccc(Cl)cc1)c1cccnc1Cl`, for which the call was inactive.
With `Cc1nc(N(C)C)nc(OC(=O)N(C)C)c1C`, the outcome was inactive.
For `C=C(C)CN(CC)c1c([N+](=O)[O-])cc(C(F)(F)F)cc1[N+](=O)[O-]`, the compound was classed as inactive.
With `CCCC(=NOCC)C1=C(O)CC(CC(C)SCC)CC1=O` (stereo unspecified), the concentration at half-maximal activity (AC50) was 29.1 µM (active).
Turning to `CCCCC(O)(Cn1cncn1)c1ccc(Cl)cc1Cl` (stereo unspecified), the call was inactive.
For `CC(C)=CC1C(C(=O)OCc2coc(Cc3ccccc3)c2)C1(C)C` (stereo unspecified), the call was inactive.
For `N#Cc1c[nH]cc1-c1cccc2c1OC(F)(F)O2`, the AC50 was 20 µM (active).
On to `COP(=S)(OC)SCn1nnc2ccccc2c1=O`, for which the compound was classed as inactive.
As for `CCOP(=O)(OCC)Oc1nc(Cl)c(Cl)cc1Cl`, the AC50 was 0.00298 µM (active).
For `CC(C)N1C(=O)c2ccccc2NS1(=O)=O`, the compound was classed as inactive.
`CN/C(=N\[N+](=O)[O-])NCc1cnc(Cl)s1`: the compound was classed as inactive.
Consider `COC(=O)N(C(=O)N1CO[C@@]2(C(=O)OC)Cc3cc(Cl)ccc3C2=N1)c1ccc(OC(F)(F)F)cc1`, for which the compound was classed as inactive.
As to `CC1(C)CCC(=Cc2ccc(Cl)cc2)C1(O)Cn1cncn1` (stereo unspecified), the compound was classed as inactive.
`CC(C)N1C(=O)N(c2ccccc2)CSC1=NC(C)(C)C`: the AC50 is 20 µM (active).
For the compound `CCOC(=O)C(C)OC(=O)c1cc(Oc2ccc(C(F)(F)F)cc2Cl)ccc1[N+](=O)[O-]` (stereo unspecified), the outcome was inactive.
For the compound `CCOc1cc(C(C)(C)C)ccc1C1COC(c2c(F)cccc2F)=N1` (stereo unspecified), the result was inactive.

By AC50 is commonly meant the midpoint of the concentration-response curve, whichever way the signal moves.

The record behind these values is PubChem BioAssay (EPA / NIEHS).
